The source of these data is PubChem BioAssay (NCATS).

Records with an inconclusive call do not appear. Active and inactive are the calls of the source. Unless noted, calls follow the shape of the dose curve; as a rule, active = well fitted inhibition curve with a large enough effect; inconclusive = small, poorly fitted or top-dose-only effect; inactive = flat fitted curve, though single readings scatter.

Assay [1] in a line: qHTS drug screen for cell cycle checkpoint inhibitors in PARPi-resistant BRCA-mutant ovarian cancer cell lines. (AID 1963452; calls by dose curve). Conditions: PEO1/OlaR viability, CellTiter-Glo luminescence, 96 h, stronger effect = lower value. The procedure, abridged:
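PEO1, PEO4 and PEO1/OlaR ovarian cancer cells, 600 per well, exposed 96 h at 37C to a dilution series. Viability read by CellTiter-Glo luminescence, normalized to DMSO and empty wells; activity summarized as Z-AUC.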
(In general: In qHTS, concentration-response curves come from the screen itself.)

Assay [2] is described as follows: qHTS for identification of novel therapeutic agents for treatment of microphthalmiaassociated transcription factor (MiT) renal cell carcinoma (RCC) (AID 1963991). Particulars: CellTiter-Glo, 48 h, stronger effect = lower value. In a few lines: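 Three TFE3-fusion RCC lines (UOK109, UOK124, UOK145), 500 cells/well in complete medium, were treated with MIPE 4.0 compounds for 48 hours at 37 C. Viability was by CellTiter-Glo luminescence, normalized to DMSO (100%) and empty wells (0%); curves fitted over 11 concentrations.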

Assay [3] can be described thus: qHTS profiling for inhibitors of Plasmodium falciparum proliferation (AID 504749). Also: potency is read from the fitted curve at half-maximal effect.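 As to activity, negative = inhibition: 0% = DMSO vehicle and full inhibition = artemisinin control.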 As to all read-outs here: nearly all actives have a fitted effect of over 60% in size. Particulars: P. falciparum in erythrocytes, SYBR Green DNA, 72 h; for activity, negative = inhibition: at 28.7 µM (top of the series). In a few lines: (§1)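 SYBR Green fluorescence (ex 485 nm, em 535 nm) reports parasite DNA after 72 h compound exposure of infected red cells at 0.3% parasitemia, 2.5% hematocrit; signal normalized to 0.29 uM artemisinin and vehicle wells.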

A further assay relates to 3D7. The assay is described as above. Conditions: P. falciparum in erythrocytes, SYBR Green DNA, 72 h; series mostly up to 28.7 µM. The procedure, abridged:
as §1

Another assay relates to 7G8. Described as above. Conditions: P. falciparum in erythrocytes, SYBR Green DNA, 72 h; series mostly up to 28.7 µM. In a few lines: as §1
For the next assay, the system named is AA1029. The assay is described as above. Conditions: P. falciparum in erythrocytes, SYBR Green DNA, 72 h; series mostly up to 28.7 µM. In a few lines: as §1
Another assay has as its system AS120. The assay is described as above. Particulars: P. falciparum in erythrocytes, SYBR Green DNA, 72 h; series mostly up to 28.7 µM. In a few lines:
as §1

In the next assay the test system is ATS189. The assay is described as above. Particulars: P. falciparum in erythrocytes, SYBR Green DNA, 72 h; series mostly up to 28.7 µM. In a few lines:
as §1

The test system of another assay is ATS95. The assay is described as above. Particulars: P. falciparum in erythrocytes, SYBR Green DNA, 72 h; series mostly up to 28.7 µM. In a few lines: as §1
The next assay deals with C2A. Described as above. Conditions: P. falciparum in erythrocytes, SYBR Green DNA, 72 h; series mostly up to 28.7 µM. In a few lines:
as §1

In the next assay the test system is CP185. Described as above. Particulars: P. falciparum in erythrocytes, SYBR Green DNA, 72 h; series mostly up to 28.7 µM. The procedure, abridged: as §1
Another assay concerns CP191. The assay is described as above. Particulars: P. falciparum in erythrocytes, SYBR Green DNA, 72 h; series mostly up to 28.7 µM. The procedure, abridged:
as §1

The subject of another assay is CP192. The assay is described as above. Conditions: P. falciparum in erythrocytes, SYBR Green DNA, 72 h; series mostly up to 28.7 µM. In a few lines:
as §1

In a further assay the test system is CP194. The assay is described as above. Particulars: P. falciparum in erythrocytes, SYBR Green DNA, 72 h; series mostly up to 28.7 µM. The procedure, abridged:
as §1

The next assay deals with CP201. The assay is described as above. Particulars: P. falciparum in erythrocytes, SYBR Green DNA, 72 h; series mostly up to 28.7 µM. In a few lines: as §1
Setting [4] is: measured here: PEO1 parental Z-AUC.
Where [5] appears, read: TFE3-RCC UOK109 viability, measured here: UOK109 Z-AUC.
The mark [6] stands for this setting: TFE3-RCC viability, measured here: UOK124 Z-AUC.
Setting [7] is: TFE3-RCC viability, measured here: UOK145 Z-AUC.

In the case of `COc1c2occc2cc2ccc(=O)oc12`, the Z-AUC was 0.446 (inactive) in [1], 1.07 in assay [1] (setting [4]) and 1.02 in [1] (measured here: PEO4 Z-AUC). The z-score in assay [2] (setting [5]) is -0.0945; in [2] (setting [6]), 0.483; in assay [2] (setting [7]), 0.177.

For `Nc1ccn([C@@H]2O[C@H](CO)[C@@H](O)C2O)c(=O)n1` (some centres not stated), the Z-AUC in assay [1] is -1.18 (inactive); in assay [1] (setting [4]), -1.27; in [1] (measured here: PEO4 Z-AUC) it was -0.431. The z-score is 0.798 in [2] (setting [5]), 0.809 in assay [2] (setting [6]) and 0.948 in [2] (setting [7]). Also, the activity, negative = inhibition in [3] (parasite line A) is 12.2% (inactive); in assay [3] (parasite line B), 0.749% (inactive). Also, the Potency entry with 3D7, with 7G8, in the assay on AA1029, in the assay on AS120, with ATS189 and with ATS95 was “inactive” throughout. Besides, the Potency result in the assay with C2A, in the assay on CP185, with CP191, with CP192, with CP194 and in the assay with CP201 was “inactive” throughout.

As to `C[C@@H](c1ncncc1F)[C@](O)(Cn1cncn1)c1ccc(F)cc1F`, the Z-AUC was -0.415 (inactive) in [1], 1.15 in assay [1] (setting [4]) and 0.481 in [1] (measured here: PEO4 Z-AUC). Besides, the z-score stood at 0.104 in assay [2] (setting [5]), 0.588 in assay [2] (setting [6]) and 0.181 in [2] (setting [7]).

With `CCCCN(CCCC)CCC(O)c1cc2c(Cl)cc(Cl)cc2c2cc(C(F)(F)F)ccc12` (configuration not stated), the results for the Z-AUC in [1], in assay [1] (setting [4]) and in [1] (measured here: PEO4 Z-AUC) were -0.995 (inactive), -1.16 and -0.882, respectively. Also, the z-score in assay [2] (setting [5]) is 0.318; in [2] (setting [6]), 0.539; in [2] (setting [7]) it was 0.552. Also, the Potency was 7.9 nM (active) in [3] (parasite line A); 5.6 nM (active) in assay [3] (parasite line B); 3.2 nM (active) with 3D7; 1.1 nM (active) in the assay on 7G8; 6.3 nM (active) in the assay on AA1029; 5.6 nM (active) in the assay with AS120. The Potency with ATS189 is 5.6 nM (active); in the assay with ATS95 it was 7.9 nM (active); in the assay with C2A, 25.1 nM (active); with CP185 it was 28.2 nM (active); in the assay on CP191, 12.6 nM (active); in the assay with CP192 it was 10.2 nM (active). In addition, the Potency was 32.2 nM (active) in the assay on CP194 and 51 nM (active) with CP201.

For `CCC1=C(C)CN(C(=O)NCCc2ccc(S(=O)(=O)NC(=O)NC3CCC(C)CC3)cc2)C1=O` (configuration not stated), the Z-AUC is -0.196 (inactive) in [1], 0.246 in assay [1] (setting [4]) and 0.144 in assay [1] (measured here: PEO4 Z-AUC). Moreover, the z-score in assay [2] (setting [5]) was 0.704; in assay [2] (setting [6]) it was 0.513; in assay [2] (setting [7]) it was 0.718. Moreover, the activity, negative = inhibition is 6.02% (inactive) in [3] (parasite line A) and 7.16% (inactive) in [3] (parasite line B). For the same compound, the Potency entry in the assay with 3D7, in the assay with 7G8, in the assay with AA1029, in the assay with AS120, with ATS189 and in the assay with ATS95 was “inactive” throughout. For the same compound, the Potency entry with C2A, with CP185, in the assay on CP191, in the assay on CP192, in the assay on CP194 and in the assay on CP201 was “inactive” throughout.

As for `N[C@@H](Cc1cc(I)c(Oc2cc(I)c(O)c(I)c2)c(I)c1)C(=O)O`, the Z-AUC is -1.16 (inactive) in assay [1], -0.336 in [1] (setting [4]) and -0.169 in assay [1] (measured here: PEO4 Z-AUC). Besides, the z-score in assay [2] (setting [5]) came out at 0.737; in [2] (setting [6]) it was 0.682; in assay [2] (setting [7]), 0.762. For the same compound, the activity, negative = inhibition in assay [3] (parasite line A) was -3.11% (inactive); in assay [3] (parasite line B), -2.18% (inactive). Moreover, the Potency entry with 3D7, in the assay on 7G8, in the assay with AA1029, in the assay with AS120, in the assay on ATS189 and in the assay on ATS95 was “inactive” each time. Besides, the Potency entry in the assay with C2A, with CP185, in the assay on CP191, in the assay with CP192, in the assay on CP194 and with CP201 was “inactive” each time.
